In PubChem BioAssay (NCI):
The panel holds about 83,000 compounds, 20% with a hit somewhere; the sample as a whole holds those more often.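 For each line, cells grew in 96-well plates with the test compound present at a single concentration for 48 hours.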 Values without a mark were called inactive. Activity calls are given as the source filed them.

Test system: U251 CNS
Experiment: NCI-60 one-dose screen, 48 h (100 = growth as untreated, 0 = no growth, -100 = all killed)
Conditions: 10 µM unless noted
Description: Growth inhibition of the U251 human tumor cell line is measured as a screen for anti-cancer activity. Cells are grown in 96 well plates and exposed to the test compound for 48 hours. Compounds are tested at a single concentration, which is 10^-5 M for most compounds. The reported endpoint is percent growth (GI% or GIPRCNT), where numbers from 0 - 100% represent growth inhibition, and numbers from -100% - 0 represent cell death. For example, a value of 40 represents 60% growth inhibition. A value of 0 means no net growth occurred over the course of the experiment. A value of -40 indicates 40% of cells at the beginning of the experiment died by the end of the experiment. A value of -100 means all cells are dead at the end of the experiment.
NCI-60 Human Tumor Cell Lines Screen was performed using the standard one-dose NCI protocol, which is described in more detail at https://dtp.cancer.gov/discovery_development/nci-60/default.htm.
Compounds with GIPRCNT values below 10 were considered active. Activity score was based on GIPRCNT using the following formula: […]
Score is 0 for GIPRCNT values of 100 or above, 50 for GIPRCNT values of 0, and 100 for GIPRCNT values of -100.

`CC(=O)N1N=C(c2ccc(Nc3nc(Nc4ccc(Cl)cc4)nc(Nc4ccc(Cl)cc4)n3)cc2)CC1c1ccco1` (stereo not given) was tested. Which growth did it give?
Its growth is 81.7%.

With `CCCCCOc1ccc(C(=O)/C(Br)=C/C(=O)O)cc1` as the compound, how does the growth read?
The growth was 86.7%.

Which growth does the source give for `O=C(CSc1nnc2n1S(=O)(=O)c1ccccc1N2c1ccccc1)Nc1nc2ccc(F)cc2s1` here?
Its growth is 103%.

For `O=c1c2cc(-c3ccccc3)sc2nc2sc(-c3ccccc3)nn12`, which growth is on record?
The growth was 92.1%.

`COC(=O)c1c2c(c(C)[n+]([O-])c1C)C(=O)C(NCc1ccc(Cl)cc1)=CC2=O` was tested. Which growth did it give?
Its growth is 57.2%.

With `CC1=Nc2cnc(Nc3ccc(OCCN4CCCCC4)cc3)nc2Nc2ccccc21` as the compound, how does the growth read?
The growth was 76.6%.

`O=C(CSc1nc2sc3c(c2c(=O)n1-c1ccccc1)CCCCC3)N/N=C/c1ccc(F)cc1` was tested. Which growth did it give?
The growth was 6.96% (active).

`CC1(C)CC[C@]2(c3nnc(-c4ccncc4)o3)CC[C@H]3C(=CC[C@H]4[C@@]3(C)CC[C@H]3C(C)(C)C(=O)CC[C@]43C)[C@@H]2C1` was tested. Which growth did it give?
Its growth is 62.4%.

How did the growth turn out when `Cn1cc(-c2nonc2-c2c[nH]c3ccc(Br)cc23)c2cc(Br)ccc21` was run?
The growth was 42.9%.

For `COCCn1c(-c2csc(-c3cn(C)c4ccc(OC)cc34)n2)cc2cccnc21`, which growth is on record?
The growth was 48.4%.

For `CCc1n(Cc2ccc3ccccc3c2)cc[n+]1Cc1ccc2ccccc2c1`, which growth is on record?
Its growth is 4.23% (active).

How did the growth turn out when `CC(C)OC(=O)c1ccc2[nH]c(O)c(C(=Nc3ccc(N(C)C(=O)CN4CCN(C)CC4)cc3)c3ccccc3)c2c1` was run?
Its growth is -90.5% (active).

For `Nc1c(C(=O)Nc2ccccc2Cl)sc2nc3c(cc12)C(O)CCC3` (stereo not given), which growth is on record?
Its growth is 29.4%.

With `Cc1ccc(-c2nc3nc(-c4ccc(F)cc4)nc(N4CCNCC4)c3o2)cc1` as the compound, how does the growth read?
Its growth is -30.9% (active).

`C#COc1cccc(Nc2ncnc3ncc(NC(=O)CCl)cc23)c1` was tested. Which growth did it give?
The growth was -73.3% [6.25 µM] (active).

For `COC(=O)c1cc(-c2ccccc2)[nH]c1N/N=C/c1c(Cl)cccc1Cl`, which growth is on record?
The growth was 12.1%.

Which growth does the source give for `Cc1cnc(C(=O)NNc2nc3sc4c(c3c(=O)n2C)C(C)CCC4)cn1` (stereo not given) here?
Its growth is -33.3% (active).

With `O=C1/C(=C/c2ccc(Cl)cc2)COc2ccc(O)cc21` as the compound, how does the growth read?
Its growth is 44.9%.

`COc1ccc2c(c1)c(-c1noc(C(=O)c3cn(C)c4ccc(Br)cc34)n1)cn2C` was tested. Which growth did it give?
Its growth is 101%.

With `CN1CCN(C(=O)c2ccc(NC(=O)Nc3ccc(-c4nc(N5CCOCC5)c5cccn5n4)cc3)cc2)CC1` as the compound, how does the growth read?
The growth was 3.91% (active).

`Cc1nnc(NC(=O)c2nc(S(=O)(=O)Cc3ccc(F)cc3)ncc2Cl)s1` was tested. Which growth did it give?
The growth was 62.2%.

For `N#Cc1c(-c2ccc(Cl)cc2)nc(SCC(=O)NC2=NN=C(c3ccccc3)CS2)[nH]c1=O`, which growth is on record?
The growth was 77.3%.

How did the growth turn out when `COc1cc(-c2nc(SCCC(C)C)nc(Nc3ccccc3Cl)c2C#N)cc(OC)c1OC` was run?
Its growth is 106%.

With `Oc1ccc(CCn2c(O)c(/C=C3\CN=c4ccccc4=N3)sc2=S)cc1` as the compound, how does the growth read?
Its growth is 80.3%.

How did the growth turn out when `N#Cc1c(-c2ccc(Cl)cc2)nc(NN=Cc2cccc(O)c2)nc1N1CCOCC1` was run?
The growth was 61.6%.

Which growth does the source give for `C#Cc1ccc(NC(=O)c2ccc(/C=C/C(=O)c3nccn3C)cc2)cc1` here?
The growth was -67% (active).

How did the growth turn out when `O=C(OCc1ccc2cccc(O)c2n1)N1CCN(C(=O)c2cc3cc(F)ccc3[nH]2)CC1` was run?
The growth was -87.2% (active).

For `Clc1ccc2c(c1)N(c1ncnc3ccc(-c4cnc5[nH]ncc5c4)cc13)CC2`, which growth is on record?
The growth was 39.8%.

How did the growth turn out when `COc1ccc(-c2csc(NC(=O)CSc3nc(-c4ccccc4)cc(=O)[nH]3)n2)cc1` was run?
Its growth is 79.7%.

For `CC1(C)CCC(S(=O)(=O)c2ccc3c(c2)/C(=N\O)c2cc(S(=O)(=O)N4CCC(O)(c5cccc(C(F)(F)F)c5)CC4)ccc2-3)CC1`, which growth is on record?
Its growth is -98.6% (active).

With `Oc1c(Cl)cc(Cl)c2ccc(Cn3cc(-c4cc(C(F)(F)F)cc(C(F)(F)F)c4)nn3)nc12` as the compound, how does the growth read?
The growth was 105%.

How did the growth turn out when `O=c1oc2ccc([N+](=O)[O-])cc2cc1Br` was run?
Its growth is 101%.

With `CNC(=O)c1c(NC(=O)c2ccc(C(F)(F)F)cc2)sc2c1CCC(=O)C2` as the compound, how does the growth read?
Its growth is -12.8% (active).

How did the growth turn out when `N#CC1=C(N)Oc2c(sc3c(F)cccc23)C1c1ccc(F)cc1` (stereo not given) was run?
Its growth is 22.2%.

With `C=C(C)[C@@H]1CC[C@]2(C(=O)OC)CC[C@]3(C)[C@H](CC[C@@H]4[C@@]5(C)C/C(=C/NC(N)=S)C(=O)C(C)(C)[C@@H]5CC[C@]43C)[C@@H]12` as the compound, how does the growth read?
The growth was 90.7%.

For `C#CCOc1cccc(Nc2ncnc3c(NC(=O)C=C)cccc23)c1`, which growth is on record?
The growth was 24.7%.

For `O=C(NNC(=O)c1ccc(-n2cc(-c3ccccc3)nn2)cc1)Nc1ccccc1`, which growth is on record?
The growth was 96.5%.

For `O=C1c2cccnc2C(=O)c2c1c(C(=O)NCCCN1CCCCC1)c1ccccn21`, which growth is on record?
Its growth is -48.4% (active).

With `O=S(=O)(NCCCNc1nccc(-c2c(-c3ccc(F)c(O)c3)nc3occn23)n1)c1ccccc1` as the compound, how does the growth read?
Its growth is 99.7%.

How did the growth turn out when `COc1ccccc1Nc1nc2c(s1)C1=CC[C@H]3[C@@H]4CC[C@H]([C@H](C)CCCC(C)C)[C@@]4(C)CC[C@@H]3[C@@]1(C)CC2` was run?
The growth was 113%.
